Broadly, the inhibition is the relative decrease from the control value, in per cent.

Test [1] deals with T1, Tyrosine-protein kinase ITK/TSK (Homo sapiens) (UniProt Q08881).
T1 sequence (whole entry): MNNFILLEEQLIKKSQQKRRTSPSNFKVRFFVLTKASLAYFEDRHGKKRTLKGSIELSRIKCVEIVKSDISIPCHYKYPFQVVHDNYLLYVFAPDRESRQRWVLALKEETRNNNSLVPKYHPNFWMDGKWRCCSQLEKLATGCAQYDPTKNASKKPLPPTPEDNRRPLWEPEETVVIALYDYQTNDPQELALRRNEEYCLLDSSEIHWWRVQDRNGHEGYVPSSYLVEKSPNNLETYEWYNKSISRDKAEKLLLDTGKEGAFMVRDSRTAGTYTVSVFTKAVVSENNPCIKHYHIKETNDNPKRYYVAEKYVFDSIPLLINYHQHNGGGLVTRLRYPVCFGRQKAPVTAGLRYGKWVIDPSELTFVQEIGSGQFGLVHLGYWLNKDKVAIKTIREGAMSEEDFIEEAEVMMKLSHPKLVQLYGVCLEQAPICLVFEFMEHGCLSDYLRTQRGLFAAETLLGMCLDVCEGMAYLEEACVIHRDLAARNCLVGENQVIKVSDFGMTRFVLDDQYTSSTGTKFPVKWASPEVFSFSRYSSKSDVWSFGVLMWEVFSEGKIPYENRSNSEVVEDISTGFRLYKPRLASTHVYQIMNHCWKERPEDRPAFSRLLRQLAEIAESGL
The settings on record: at 1 µM.

Test [2] addresses Tyrosine-protein kinase JAK1 (Homo sapiens) (UniProt P23458). The settings on record: at 0.1 µM.
For test [3] the target is unchanged. The settings on record: at 1 µM.
The target of test [4] is Tyrosine-protein kinase JAK2 (Homo sapiens) (UniProt O60674). The conditions noted are these: at 0.1 µM.
The target is the same in test [5]. The conditions noted are these: at 1 µM.
For test [6], the target named is T2, Tyrosine-protein kinase JAK3 (Homo sapiens) (UniProt P52333).
T2 sequence (whole entry): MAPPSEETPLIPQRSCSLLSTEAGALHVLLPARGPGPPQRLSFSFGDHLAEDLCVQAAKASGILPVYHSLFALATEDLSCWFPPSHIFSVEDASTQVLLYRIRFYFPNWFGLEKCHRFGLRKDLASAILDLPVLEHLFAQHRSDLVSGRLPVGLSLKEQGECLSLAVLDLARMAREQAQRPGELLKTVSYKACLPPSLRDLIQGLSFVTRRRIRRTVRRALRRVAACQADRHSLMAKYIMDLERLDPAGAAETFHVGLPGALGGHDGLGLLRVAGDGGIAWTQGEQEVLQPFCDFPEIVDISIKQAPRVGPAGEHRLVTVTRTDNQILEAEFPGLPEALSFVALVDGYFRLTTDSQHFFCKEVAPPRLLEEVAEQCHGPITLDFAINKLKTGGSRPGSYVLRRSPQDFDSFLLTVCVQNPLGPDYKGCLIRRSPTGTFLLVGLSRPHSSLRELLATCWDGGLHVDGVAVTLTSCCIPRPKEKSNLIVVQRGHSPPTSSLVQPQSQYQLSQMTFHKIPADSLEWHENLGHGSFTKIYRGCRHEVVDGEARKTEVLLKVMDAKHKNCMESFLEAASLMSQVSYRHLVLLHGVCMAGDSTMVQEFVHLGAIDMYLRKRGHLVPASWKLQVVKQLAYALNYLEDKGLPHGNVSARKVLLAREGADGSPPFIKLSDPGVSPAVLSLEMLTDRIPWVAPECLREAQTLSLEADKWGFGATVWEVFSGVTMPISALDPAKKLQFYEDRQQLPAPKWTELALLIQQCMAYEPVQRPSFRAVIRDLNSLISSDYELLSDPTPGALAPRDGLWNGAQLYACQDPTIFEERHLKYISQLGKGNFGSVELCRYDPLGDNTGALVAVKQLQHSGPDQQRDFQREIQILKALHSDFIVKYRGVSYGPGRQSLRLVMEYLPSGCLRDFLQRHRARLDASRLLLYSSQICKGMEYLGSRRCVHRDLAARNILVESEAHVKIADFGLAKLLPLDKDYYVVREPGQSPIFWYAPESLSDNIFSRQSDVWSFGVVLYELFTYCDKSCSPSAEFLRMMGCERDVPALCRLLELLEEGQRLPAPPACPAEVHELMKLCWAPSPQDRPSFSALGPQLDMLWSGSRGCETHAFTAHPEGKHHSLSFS
The settings on record: at 0.1 µM.

Test [7] addresses T2, Tyrosine-protein kinase JAK3 (Homo sapiens). The conditions noted are these: at 1 µM.
The target of test [8] is Vascular endothelial growth factor receptor 2 (Homo sapiens) (UniProt P35968). The settings on record: at 0.1 µM.
Test [9] has the same target. The conditions noted are these: at 1 µM.
The target of test [10] is Mast/stem cell growth factor receptor Kit (Homo sapiens) (UniProt P10721). The conditions noted are these: at 0.1 µM.
Test [11] has the same target. The conditions noted are these: at 1 µM.
The test system of test [12] is Mast/stem cell growth factor receptor Kit (Homo sapiens), P10721 [D816V]. The conditions noted are these: at 0.1 µM.
Test [13] has the same test system. The settings on record: at 1 µM.
The test system of test [14] is Mast/stem cell growth factor receptor Kit (Homo sapiens), P10721 [T670I]. The conditions noted are these: at 0.1 µM.
The test system is the same in test [15]. The settings on record: at 1 µM.
In test [16] the test system is Mast/stem cell growth factor receptor Kit (Homo sapiens), P10721 [V560G]. The conditions noted are these: at 0.1 µM.
Test [17] shares this test system. The settings on record: at 1 µM.
In test [18] the target is Tyrosine-protein kinase Lck (Homo sapiens) (UniProt P06239). The settings on record: at 0.1 µM.
Test [19] has the same target. The conditions noted are these: at 1 µM.
Test [20] deals with Leukocyte tyrosine kinase receptor (Homo sapiens) (UniProt P29376). The settings on record: at 0.1 µM.
Chain of Leukocyte tyrosine kinase receptor (Homo sapiens) (P29376 whole entry): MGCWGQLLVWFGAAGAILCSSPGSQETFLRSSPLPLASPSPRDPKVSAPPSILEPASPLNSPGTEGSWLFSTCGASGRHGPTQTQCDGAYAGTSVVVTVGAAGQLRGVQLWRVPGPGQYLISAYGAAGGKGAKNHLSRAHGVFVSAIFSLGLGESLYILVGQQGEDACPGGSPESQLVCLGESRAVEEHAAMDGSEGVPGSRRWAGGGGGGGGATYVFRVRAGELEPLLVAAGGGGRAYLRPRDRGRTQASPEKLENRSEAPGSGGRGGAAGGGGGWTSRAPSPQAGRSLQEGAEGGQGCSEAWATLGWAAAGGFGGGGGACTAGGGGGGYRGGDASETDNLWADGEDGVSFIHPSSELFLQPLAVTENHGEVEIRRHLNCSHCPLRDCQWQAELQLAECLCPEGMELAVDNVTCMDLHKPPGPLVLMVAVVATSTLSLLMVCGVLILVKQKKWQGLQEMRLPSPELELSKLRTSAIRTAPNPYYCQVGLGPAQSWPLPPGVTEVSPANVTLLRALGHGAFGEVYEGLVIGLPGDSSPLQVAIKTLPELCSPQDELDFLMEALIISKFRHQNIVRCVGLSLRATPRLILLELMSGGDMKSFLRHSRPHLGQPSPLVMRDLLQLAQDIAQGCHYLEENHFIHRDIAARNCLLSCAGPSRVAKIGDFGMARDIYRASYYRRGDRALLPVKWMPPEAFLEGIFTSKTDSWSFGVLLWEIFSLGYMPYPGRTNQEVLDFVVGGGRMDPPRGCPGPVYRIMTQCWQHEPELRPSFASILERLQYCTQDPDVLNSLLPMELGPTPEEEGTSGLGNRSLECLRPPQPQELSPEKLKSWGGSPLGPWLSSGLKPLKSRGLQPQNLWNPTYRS

Chain of Tyrosine-protein kinase Lck (Homo sapiens) (P06239 2-509 limits assumed): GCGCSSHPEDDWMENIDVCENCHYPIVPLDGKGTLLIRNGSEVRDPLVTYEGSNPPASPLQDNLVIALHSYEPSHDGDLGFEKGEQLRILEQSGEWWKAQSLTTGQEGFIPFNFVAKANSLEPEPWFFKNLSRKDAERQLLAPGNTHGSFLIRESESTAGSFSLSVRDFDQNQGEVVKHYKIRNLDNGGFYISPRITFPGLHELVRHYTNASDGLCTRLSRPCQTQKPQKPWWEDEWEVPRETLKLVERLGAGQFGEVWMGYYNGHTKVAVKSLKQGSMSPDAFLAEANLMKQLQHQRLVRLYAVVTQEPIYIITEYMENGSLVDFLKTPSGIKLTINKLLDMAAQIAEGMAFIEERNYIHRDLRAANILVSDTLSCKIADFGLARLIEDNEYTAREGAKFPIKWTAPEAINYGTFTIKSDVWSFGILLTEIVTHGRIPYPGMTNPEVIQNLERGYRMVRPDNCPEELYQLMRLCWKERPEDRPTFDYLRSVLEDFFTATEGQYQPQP
Chain of Vascular endothelial growth factor receptor 2 (Homo sapiens) (P35968 whole entry): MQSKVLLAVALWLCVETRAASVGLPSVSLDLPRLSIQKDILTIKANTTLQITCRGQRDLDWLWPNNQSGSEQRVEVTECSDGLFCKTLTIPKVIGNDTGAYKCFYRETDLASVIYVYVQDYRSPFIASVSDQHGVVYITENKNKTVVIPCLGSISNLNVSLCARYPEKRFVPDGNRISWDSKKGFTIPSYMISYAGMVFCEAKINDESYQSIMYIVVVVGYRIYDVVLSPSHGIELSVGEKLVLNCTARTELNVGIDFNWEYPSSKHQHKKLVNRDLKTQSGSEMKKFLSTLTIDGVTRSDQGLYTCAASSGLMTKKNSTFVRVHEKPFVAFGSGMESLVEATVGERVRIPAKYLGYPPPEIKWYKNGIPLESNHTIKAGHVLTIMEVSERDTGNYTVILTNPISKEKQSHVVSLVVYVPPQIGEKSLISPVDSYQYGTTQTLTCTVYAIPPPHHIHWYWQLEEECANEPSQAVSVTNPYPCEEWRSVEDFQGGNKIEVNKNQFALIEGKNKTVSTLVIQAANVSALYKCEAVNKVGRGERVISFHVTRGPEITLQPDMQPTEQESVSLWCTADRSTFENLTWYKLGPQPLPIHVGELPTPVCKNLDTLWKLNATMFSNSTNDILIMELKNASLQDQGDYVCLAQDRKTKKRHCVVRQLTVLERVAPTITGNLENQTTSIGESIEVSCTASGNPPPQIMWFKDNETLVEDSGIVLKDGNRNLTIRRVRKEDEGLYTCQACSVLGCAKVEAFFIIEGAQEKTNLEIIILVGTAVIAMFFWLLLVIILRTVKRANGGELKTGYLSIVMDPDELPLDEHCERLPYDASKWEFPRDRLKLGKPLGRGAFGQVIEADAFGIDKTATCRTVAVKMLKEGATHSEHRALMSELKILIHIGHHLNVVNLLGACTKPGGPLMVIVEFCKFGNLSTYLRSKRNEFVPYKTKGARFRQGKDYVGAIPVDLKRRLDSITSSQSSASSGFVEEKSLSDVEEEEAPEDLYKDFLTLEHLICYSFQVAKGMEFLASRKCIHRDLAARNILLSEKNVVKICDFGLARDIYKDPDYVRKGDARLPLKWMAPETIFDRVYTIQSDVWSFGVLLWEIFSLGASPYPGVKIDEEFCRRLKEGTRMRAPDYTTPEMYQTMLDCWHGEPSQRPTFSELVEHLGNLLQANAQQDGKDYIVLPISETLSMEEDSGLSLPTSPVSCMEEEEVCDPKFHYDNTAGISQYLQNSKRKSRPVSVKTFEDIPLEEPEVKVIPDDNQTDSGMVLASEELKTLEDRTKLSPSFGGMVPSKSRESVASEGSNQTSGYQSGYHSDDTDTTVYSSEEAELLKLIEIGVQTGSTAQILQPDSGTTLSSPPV
Chain of Mast/stem cell growth factor receptor Kit (Homo sapiens), P10721 [D816V] (P10721 whole entry D816V): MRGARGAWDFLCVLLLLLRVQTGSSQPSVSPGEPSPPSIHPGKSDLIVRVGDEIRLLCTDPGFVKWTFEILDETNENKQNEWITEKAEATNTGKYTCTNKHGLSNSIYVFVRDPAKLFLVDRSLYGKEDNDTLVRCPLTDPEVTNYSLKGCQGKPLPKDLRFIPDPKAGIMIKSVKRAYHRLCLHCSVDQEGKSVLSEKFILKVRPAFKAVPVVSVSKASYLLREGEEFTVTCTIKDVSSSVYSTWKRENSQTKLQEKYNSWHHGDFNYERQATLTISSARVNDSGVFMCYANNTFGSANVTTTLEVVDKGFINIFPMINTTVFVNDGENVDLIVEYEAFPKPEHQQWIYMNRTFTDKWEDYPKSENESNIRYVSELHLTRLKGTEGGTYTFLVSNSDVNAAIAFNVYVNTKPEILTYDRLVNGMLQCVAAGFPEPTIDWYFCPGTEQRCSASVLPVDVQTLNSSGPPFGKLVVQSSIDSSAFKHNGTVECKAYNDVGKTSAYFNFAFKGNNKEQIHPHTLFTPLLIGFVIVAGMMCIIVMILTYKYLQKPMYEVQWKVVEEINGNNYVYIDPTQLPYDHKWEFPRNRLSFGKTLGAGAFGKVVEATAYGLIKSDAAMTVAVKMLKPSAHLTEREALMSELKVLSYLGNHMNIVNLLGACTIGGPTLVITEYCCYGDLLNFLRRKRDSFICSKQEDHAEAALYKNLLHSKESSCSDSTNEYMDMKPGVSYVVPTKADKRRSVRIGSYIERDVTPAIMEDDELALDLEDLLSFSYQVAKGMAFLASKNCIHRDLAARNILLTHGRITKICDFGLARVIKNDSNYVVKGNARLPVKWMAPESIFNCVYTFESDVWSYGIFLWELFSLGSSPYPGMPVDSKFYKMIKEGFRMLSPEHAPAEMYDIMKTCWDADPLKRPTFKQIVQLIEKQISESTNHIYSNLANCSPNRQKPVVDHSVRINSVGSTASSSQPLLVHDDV
Chain of Mast/stem cell growth factor receptor Kit (Homo sapiens), P10721 [T670I] (P10721 whole entry T670I): as the sequence (P10721 whole entry D816V) above, with T670I, V816D counted along it
Chain of Tyrosine-protein kinase JAK2 (Homo sapiens) (O60674 whole entry): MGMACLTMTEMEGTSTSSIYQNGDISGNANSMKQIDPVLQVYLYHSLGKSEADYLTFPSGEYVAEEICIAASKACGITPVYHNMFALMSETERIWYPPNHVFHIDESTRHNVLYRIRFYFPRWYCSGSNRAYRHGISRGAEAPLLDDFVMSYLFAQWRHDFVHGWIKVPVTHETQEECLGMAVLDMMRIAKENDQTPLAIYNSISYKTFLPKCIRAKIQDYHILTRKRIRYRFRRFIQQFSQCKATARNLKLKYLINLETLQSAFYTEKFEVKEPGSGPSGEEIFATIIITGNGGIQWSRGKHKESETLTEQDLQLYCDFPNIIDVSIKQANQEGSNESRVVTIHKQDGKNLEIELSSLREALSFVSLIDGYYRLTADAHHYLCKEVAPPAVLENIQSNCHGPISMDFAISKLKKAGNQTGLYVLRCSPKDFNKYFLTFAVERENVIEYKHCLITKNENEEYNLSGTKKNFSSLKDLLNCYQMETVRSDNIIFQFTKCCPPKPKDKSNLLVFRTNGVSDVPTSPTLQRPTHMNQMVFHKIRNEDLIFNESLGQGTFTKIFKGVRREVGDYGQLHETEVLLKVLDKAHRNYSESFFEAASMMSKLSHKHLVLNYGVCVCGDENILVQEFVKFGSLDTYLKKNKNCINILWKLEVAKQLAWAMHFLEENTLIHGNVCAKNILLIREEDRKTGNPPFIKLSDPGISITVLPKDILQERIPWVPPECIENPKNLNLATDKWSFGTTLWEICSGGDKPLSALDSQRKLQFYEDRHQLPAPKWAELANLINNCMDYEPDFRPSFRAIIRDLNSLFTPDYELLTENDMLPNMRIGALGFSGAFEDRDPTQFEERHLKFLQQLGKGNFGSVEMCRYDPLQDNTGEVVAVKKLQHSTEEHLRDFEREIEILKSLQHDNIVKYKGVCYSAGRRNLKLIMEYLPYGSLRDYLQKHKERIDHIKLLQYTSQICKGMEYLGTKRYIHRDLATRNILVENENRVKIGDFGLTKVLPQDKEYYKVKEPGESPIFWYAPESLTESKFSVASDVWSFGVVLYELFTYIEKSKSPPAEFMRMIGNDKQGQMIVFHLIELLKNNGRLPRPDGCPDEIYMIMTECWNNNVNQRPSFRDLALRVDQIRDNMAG
Chain of Mast/stem cell growth factor receptor Kit (Homo sapiens) (P10721 whole entry): as the sequence (P10721 whole entry D816V) above, with V816D counted along it
Chain of Mast/stem cell growth factor receptor Kit (Homo sapiens), P10721 [V560G] (P10721 whole entry V560G): as the sequence (P10721 whole entry D816V) above, with V560G, V816D counted along it

On to `N#Cc1ccc(Oc2nccc(-c3c(-c4ccc(F)cc4)ncn3C3CCNCC3)n2)cc1`, for which the inhibition in test [1] was 0.22%; in test [2] it was 3.07%; in [3], 3.3%; in [4], 1.47%; in test [5], 0.75%; in [6], -3.92%. Further, the inhibition amounted to 1.56% in test [7]; 3.95% in test [8]; 4.78% in test [9]; 6.17% in test [10]; 6.19% in [11]; 2.91% in test [12]. The inhibition in test [13] is 2.36%; in [14], 3.26%; in test [15], 4.72%; in [16] it was -0.39%; in test [17], -1.19%; in [18], 3.86%. Further, the inhibition in [19] worked out at 6.11%; in test [20], 4.74%.

On to `O=C(Nc1n[nH]c2cc(-c3ccccc3)ccc12)C1CC1`, for which the inhibition in test [1] is 2.12%; in test [2] it was 2.85%; in test [3] it was 7.69%; in test [4] it was 2.26%; in [5] it was 0.77%; in [6], -1.69%. In addition, the inhibition in [7] came to 0.16%; in test [8], 4.79%; in [9], 12.6%; in [10] it was 3.52%; in test [11], 7.38%; in test [12], 3.94%. Moreover, the inhibition in test [13] is 8.12%; in [14], 4.34%; in test [15], 4.01%; in [16], 1.4%; in test [17] it was 3.87%; in test [18], 2.21%. The inhibition worked out at 6.66% in test [19] and 3.88% in [20].

For `Fc1ccc(-c2ncn(C3CCNCC3)c2-c2ccnc(Oc3ccc(F)c(F)c3)n2)cc1`, the inhibition in test [1] is -2.62%; in test [2], 3.04%; in [3], 7.49%; in test [4] it was 1.1%; in test [5], 0.69%; in test [6], -5.49%. The inhibition in test [7] was -1.81%; in test [8], 6.78%; in test [9] it was 11.5%; in test [10] it was 1.92%; in test [11], 5.24%; in [12], 5.58%. Also, the inhibition is 2.5% in test [13]; 1.57% in test [14]; 1.83% in test [15]; -1.36% in test [16]; 0.87% in test [17]; -1.59% in test [18]. Besides, the values for the inhibition in test [19] and in test [20] were -1.94% and 2.84%, respectively.

For the compound `COc1cc2ncn(-c3cc(OCc4ccccc4C(F)(F)F)c(C(C)=O)s3)c2cc1OC`, the inhibition was 6.89% in [1]; 2.15% in [2]; 2.47% in test [3]; 1.06% in test [4]; -0.01% in test [5]; -2.98% in [6]. The inhibition in test [7] is -1.59%; in [8] it was 3.96%; in test [9] it was 7.57%; in test [10], 3.46%; in test [11], 4.53%; in [12], 2.21%. Moreover, the inhibition is 1.58% in [13]; 2.81% in [14]; 6.12% in test [15]; -1.46% in test [16]; 1.6% in [17]; 4.22% in [18]. For the same compound, the results for the inhibition in test [19] and in test [20] were 9.66% and 2.03%, respectively.

Regarding `COc1ccc2cc(-c3c(-c4ccncc4)nc(-c4ccc([S+](C)[O-])cc4C)n3C)ccc2c1` (stereo not given), the inhibition in test [1] is 0.95%; in test [2], -3.09%; in [3] it was 4.21%; in test [4] it was 0.25%; in [5], -0.49%; in test [6] it was 0.51%. Also, the inhibition in test [7] is 0.61%; in test [8], 8.24%; in test [9], 49%; in [10] it was -0.44%; in test [11], 4.45%; in test [12], -3.23%. The inhibition in [13] was -3.08%; in test [14] it was 0.48%; in test [15] it was 0.67%; in test [16], 4.53%; in test [17], -0.3%; in [18], 0.43%. In addition, the results for the inhibition in test [19] and in [20] were 8.73% and 0.03%, respectively.

Regarding `C#Cc1cccc(Nc2ncnc3ccc(OCCCCNCCS(C)(=O)=O)cc23)c1`, the inhibition in [1] is -2.14%; in test [2], 0.29%; in test [3] it was 13.4%; in test [4], 1%; in test [5], 0.71%; in test [6], -4.71%. The inhibition is -3.57% in test [7]; 14.2% in test [8]; 19.6% in test [9]; 4.93% in [10]; 7.12% in test [11]; 5.01% in [12]. The inhibition was 8.8% in [13]; 1.97% in test [14]; 9.5% in test [15]; -0.82% in test [16]; 4.36% in [17]; 0.24% in [18]. Also, the inhibition worked out at 13.5% in [19] and 5.05% in [20].

Regarding `O=C(Nc1n[nH]c2nc(-c3ccc(O)cc3)c(Br)cc12)C1CC1`, the inhibition in test [1] was 3.5%; in [2], 15.5%; in [3], 55%; in [4] it was 3.57%; in [5] it was 28.4%; in [6], 11.9%. Besides, the inhibition is 62.2% in test [7]; 36.2% in [8]; 71.6% in test [9]; 17.5% in test [10]; 63.1% in [11]; 9.03% in test [12]. The inhibition in test [13] stood at 10.1%; in [14] it was 3.13%; in test [15], 4.94%; in test [16] it was 2.07%; in [17], 10.8%; in [18], 6.75%. Also, the values for the inhibition in test [19] and in test [20] were 22.2% and 62.8%, respectively.

The values above are taken from ChEMBL document CHEMBL1961873, “Compounds: GSK PKIS; Assays: Nanosyn kinase panel” (2012).
